# Results as given in PubChem BioAssay AID1259417 (TB Discovery Research, Infectious Disease Research Institute, 2018).
# Hit rate of the full screen: of about 1,100 compounds, about 760 (69%) were called active. The rule behind the calls is not given here. The set was probably picked from earlier hits. The list shows a part of the results.
# Assay: M. tuberculosis growth inhibition, HTS (AID 1259417);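 note: bacteria grown with compound for 5 days at 37 °C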
# Settings: stronger effect = higher value, concentration not given here
# [1] = M. tuberculosis DsRed fluorescence growth inhibition
# [2] = M. tuberculosis growth inhibition
SMILES,inhibition [1],inhibition [2] [%]
CCOC(=O)COc1ccc2c(=O)c(-c3ccccc3)coc2c1,96% (active),97
COC(=O)c1ccc(NC(=O)CSc2nc(-c3ccccc3C)ns2)cc1,15.6% (active),32.6
O=C(OCn1nnc2ccccc2c1=O)c1cccs1,42.4% (active),57.1
CCOC(=O)COc1ccc(S(=O)(=O)Nc2cccc(Cl)c2C)cc1,14.4% (active),55.5
Cc1ccc(C)c(-c2nnc(NC(=O)c3cc(Cl)sc3Cl)o2)c1,99.2% (active),96.3
CCOc1ccc(C(=O)Nc2nnc(-c3ccccn3)o2)cc1,3.93% (inactive),-4.77
O=[N+]([O-])c1ccc(-c2[nH]c(-c3cccs3)nc2-c2ccccc2)cc1,-27% (inactive),4.73
COc1ccc(C)cc1NC(=O)c1ccc(Cc2ccc(C)cc2)o1,98.3% (active),101
COc1ccc(C2(CNC(=O)c3cc([N+](=O)[O-])cc([N+](=O)[O-])c3)CCCC2)cc1OC,98.6% (active),94.9
CC(C)C(=O)N1CCN(c2ccccc2NC(=O)c2ccc([N+](=O)[O-])o2)CC1,19.7% (inactive),5.43
O=c1c2cc(Cl)ccc2oc2nc3n(c(=O)c12)CCCS3,99.1% (active),98.2
CC(C)(C)c1ccc(C(=O)Nc2nnc(-c3ccncc3)o2)cc1,64.6% (active),77.1
c1ccc(-c2nc(NCC3CCCO3)c3ccccc3n2)nc1 (stereo not drawn),95.4% (active),94.9
CCOC(=O)CNC(=O)CSc1nc(-c2ccccc2)ns1,85.8% (active),65.5
Cc1cc2c(cc1C)N(Cc1ccc(C(C)(C)C)cc1)C1=NCCCN12,95% (active),99.7
COC(=O)CN1C(c2ccc(OC)cc2)=Nc2ccc(Cl)cc2C1c1ccccc1 (stereo not drawn),52.5% (active),79.3
Cc1cccc(Nc2nc(N)nc(CN3CCN(c4cccc(Cl)c4)CC3)n2)c1,33.7% (active),47.4
Cc1cccc(-n2nc([N+](=O)[O-])c(=NCCC3=CCCCC3)n2O)c1,101% (active),54.8
CSCCC(NC(=O)c1cc([N+](=O)[O-])cc([N+](=O)[O-])c1)c1nc2ccccc2[nH]1 (stereo not drawn),51.9% (active),71.3
COC(=O)COc1ccc(NC(=O)c2ccc3c(c2)C(=O)N(C(C)(C)C)C3=O)cc1,69.9% (active),88.2
CSc1nsc(SCC(=O)N2CCN(c3ccccc3)CC2)n1,98.3% (active),98.7
CCC1=NN(C(=O)c2ccncc2)C(O)(c2ccc(Br)cc2)C1 (stereo not drawn),97.9% (active),93.4
C=CCOC(=O)COc1ccc2c(C)c(-c3ccccc3)c(=O)oc2c1,71.8% (active),92.5
Cc1ccc(CSCC(=O)Nc2ccccc2)cc1,3.53% (active),35.4
Brc1ccc(Nc2nc(-c3ccccn3)cs2)cc1,91% (active),94.1
COC(=O)c1c(NC(=O)c2c(F)c(F)c(F)c(F)c2F)sc2c1CCCCC2,97.4% (active),93
O=C(OCC#CCSc1nnc(-c2ccc([N+](=O)[O-])cc2)o1)c1cccs1,65.7% (active),72.9
COC(=O)COc1ccc(NC(=O)c2ccccc2C)cc1,83.1% (active),93.5
Cc1ccc(C(=O)Oc2cccc(NC(=O)c3ccccc3)c2)cc1C,0.632% (inactive),1.38
